From PubChem BioAssay
Mcl1-Noxa inh = Mcl-1/Noxa interaction inhibition | Q07820 | inhibition, % at 21.7 µM | TR-FRET Mcl-1/Noxa peptide binding, 2 h | 220,000 tested, 1.5% active;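 active = compounds that cut the protein-peptide binding signal by more than 50% relative to plate controls in a single-dose test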;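 also: His-tagged Mcl-1 with rhodamine Noxa BH3 peptide and terbium anti-His antibody; 0% = Mcl-1 plus Noxa peptide wells and 100% = peptide-only wells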
Target sequence (Q07820 whole entry, looked up): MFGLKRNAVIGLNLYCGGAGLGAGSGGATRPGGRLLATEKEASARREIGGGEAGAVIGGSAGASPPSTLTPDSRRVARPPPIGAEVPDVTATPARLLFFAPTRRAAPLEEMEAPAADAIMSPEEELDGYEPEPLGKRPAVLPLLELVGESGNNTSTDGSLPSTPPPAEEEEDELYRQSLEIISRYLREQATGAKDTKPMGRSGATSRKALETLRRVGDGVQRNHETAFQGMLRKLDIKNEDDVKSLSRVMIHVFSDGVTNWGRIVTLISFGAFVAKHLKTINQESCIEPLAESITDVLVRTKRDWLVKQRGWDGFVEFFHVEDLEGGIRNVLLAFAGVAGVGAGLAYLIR
p47phox inh = inhibitors of human p47phox binding. P14598. p47phox/p22phox peptide binding, fluorescence polarization, 2 h. inhibition, % at 24.7 µM. 220,000 tested, 0.53% active. AID 1274;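 active = inhibition above about 30%, limit read from the data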;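 also: 0% = p47phox with labelled peptide and 100% = labelled peptide alone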
Calpain2 inh = inhibitors of pig calpain II; purified calpain II, fluorogenic peptide substrate, 30 min; inhibition, % at 16 µM; 220,000 tested, 0.37% active;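 active = inhibition above about 50%, limit read from the data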
Mcl-1 Bim block = human Bim-Mcl-1 interaction inhibition. AID 1009. 190,000 tested, 0.1% active. inhibition, % at 10 µM. Q07820. Bead-based flow cytometry, Bim peptide-Mcl-1 binding; in the data active = inhibition above about 40%;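 also: 0% = no compound tracer wells and 100% = peptide blocker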
14-3-3 Bad inh = disrupts binding of bovine 14-3-3 zeta to phospho-Bad peptide; P63103; inhibition, % at 21.7 µM; AID 781; TR-FRET 14-3-3zeta/Dy647-pBad peptide displacement, 1 h; 220,000 tested, 0.71% active;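 active = inhibition above about 70%, limit read from the data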;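 also: 0% = full 14-3-3 plus peptide FRET controls and 100% = background without 14-3-3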
Target sequence (P63103 whole entry, looked up): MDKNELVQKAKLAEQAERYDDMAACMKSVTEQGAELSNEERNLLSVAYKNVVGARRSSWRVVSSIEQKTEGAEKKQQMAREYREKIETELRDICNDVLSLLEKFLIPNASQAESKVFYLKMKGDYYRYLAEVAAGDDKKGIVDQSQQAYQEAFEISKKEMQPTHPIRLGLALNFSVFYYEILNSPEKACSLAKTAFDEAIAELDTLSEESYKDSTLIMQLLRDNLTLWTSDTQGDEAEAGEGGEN
Mcl1-Bid inh = disrupts binding of human Mcl-1 to Bid peptide; TR-FRET Mcl-1/Bid-Dy647 peptide binding, 1536-well; AID 1021; 220,000 tested, 0.97% active; Q07820; inhibition, % at 21.7 µM;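 active = compounds that cut the binding signal by more than half at the single screening dose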;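 also: His-tagged Mcl-1 with europium anti-His antibody binding Bid BH3 peptide; 0% = Mcl-1 plus peptide wells and 100% = peptide-only wells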
Numbers without * were called inactive; i = inactive; / = not tested or not shown; + = active, no number; [ ] = another dose, or the depositor's remark. Rows were chosen to be rich in hits. Some 3.4% of all compounds tested hit in one or more screens of this group.

SMILES	Mcl1-Noxa inh	p47phox inh	Calpain2 inh	Mcl-1 Bim block	14-3-3 Bad inh	Mcl1-Bid inh
Cc1ccc(Oc2ccc(C(=O)NCc3ccncc3)cc2)cc1	-3	2	50*	0	-6	-13
Cc1cc(C)nc(NC(=O)CSc2nc3ccccc3o2)n1	18	42*	20	0	-10	-9
COc1ccc2[nH]cc(CCNS(=O)(=O)Cc3ccccc3)c2c1	-14	-9	-7	-1	-10	-61
O=C(O)c1ccc(-n2c(-c3cc(-c4ccco4)[nH]n3)n[nH]c2=S)cc1	46	-29	1	-2	15	-78
CC1CC(C)(C)NC(=S)N1CCC(=O)N1c2ccccc2CC1C (stereo unspecified)	-5	-3	-22	0	-16	-40
CCOC(=O)N1CCN(C(=O)/C(=C/c2cccs2)NC(=O)c2cccs2)CC1	-2	0	-13	0	-14	-7
O=C1CCC/C(=N/Nc2ccc(Cl)cc2)C1	22	-3	-112	4	-11	-42
Cc1ccccc1C(=O)Nc1ccc(C(=O)N/N=C/c2ccc(O)c(Br)c2)cc1	58*	-34	-38	1	-6	-32
O=C1OCC2OC(O)C(O)C(O)C2OC(=O)c2cc(O)c(O)c(O)c2-c2c(O)c(O)c3oc(=O)c4c(c(O)c(O)c5oc(=O)c2c3c54)-c2c1cc(O)c(O)c2O (stereo unspecified)	105*	1	39	/	75*	-10
CN(C)CC#Cc1cncc(C(=O)NNC(=O)Nc2ccc(Cl)cc2)c1	23	23	10	/	-9	-33
COc1ccc(S(=O)(=O)c2c(N)n(Cc3ccco3)c3nc4ccccc4nc23)cc1	57*	-55	i	1	-2	2
CS/C(=N\S(=O)(=O)c1cccs1)NC(=O)CSc1nc2ccccc2s1	53*	-42	-10	1	73*	-5
O=C(Nc1ccccc1Cl)c1cnccn1	83*	12	-58	1	-2	-23
Cc1nn(-c2ccccc2)c2sc(C(=O)O)cc12	2	-3	8	0	23	9
CCOC(=O)C1CCN(c2c(NCCCN3CCCCC3)c(=O)c2=O)CC1	-11	-9	-8	/	-3	-86
CCN1/C(=C2\OC(=S)N(C)C2=O)C=Cc2ccccc21	8	-84	-9	0	0	-2
O=c1cc(N2CCCCC2)c(-c2ccccc2)nn1Cc1ccccc1Cl	7	-19	23	0	-10	3
O=C(COc1ccccc1C(=O)O)Nc1nc2ccc([N+](=O)[O-])cc2s1	4	-11	-3	/	-7	-12
O=C(Nc1nnc(-c2ccc3c(c2)CCCC3)o1)c1ccccc1	-73	-24	-55	3	4	-34
Clc1cccc(N/N=C/c2ccc(N3CCOCC3)s2)c1	87*	8	33	-14	1	-38
CCCS(=O)(=O)N1CCCC(C(=O)NCCc2ccc(Cl)cc2)C1 (stereo unspecified)	0	-11	-8	-2	13	55*
C/C(=N\Nc1nc2c(s1)CCCC2)c1ccccc1	28	-16	-9	0	80*[fluorescence artefact?]	20
CCOC(=O)c1c(C)oc2c1c(C=NCCO)c(O)c1ccccc12	10	-7	-165	0	-14	-65
CC12CN3CC(C)(CN(C1)C3c1ccccc1Cl)C2O (stereo unspecified)	88*	-18	-22	-2	1	-3
CCO[C@H]1OC(C(=O)NCc2nc3ccccc3[nH]2)=C[C@@H](C)[C@@H]1CCCO	-8	-2	19	0	-5	-10
SMILES	Mcl1-Noxa inh	p47phox inh	Calpain2 inh	Mcl-1 Bim block	14-3-3 Bad inh	Mcl1-Bid inh
O=C(Cn1c2ccccc2c(=O)c2ccccc21)N/N=C/c1cc([N+](=O)[O-])ccc1N1CCCCC1	43	2	-105	-8	70	67*
Clc1ccc(-c2nnc(Sc3nc4ccccc4o3)c3ccccc23)cc1	-2	-18	-64	0	2	-17
Cn1c(=O)c2c3c(sc2n2c(SCC(N)=O)nnc12)CC(C(C)(C)C)CC3 (stereo unspecified)	-3	-6	66*	1	/	-10
COc1ccc(/C=N/NC(=O)c2ccc(CN3c4cccc5cccc(c45)S3(=O)=O)cc2)cc1	2	-22	-194	-2	12	-17
CCc1cccc(CC)c1NC(=O)COC(=O)C1(C)CC1(Cl)Cl (stereo unspecified)	1	3	0	-3	-6	-16
CC(=O)c1c(C)[nH]c(C(=O)OCC(=O)Nc2sc3c(c2C#N)CCC(C)C3)c1C (stereo unspecified)	14	-22	-46	/	-12	-95
COc1ccc2c(Cl)c(C(=O)N/N=C/c3ccc4c(c3)OCO4)sc2c1	-5	11	-125	-3	73*[fluorescence artefact?]	37
CCCCC(=O)Nc1cccc(NC(=O)c2ccc3c(c2)OCO3)c1	24	6	19	-3	-3	63*
O=C(Nc1cc([N+](=O)[O-])ccc1N1CCCC1)c1ccccc1	11	-2	34	-1	-4	-17
C=CCn1c(Sc2nnc(C)s2)nc2c1c(=O)[nH]c(=O)n2C	-2	-5	-14	-3	8	-13
Cc1nc2scc(-c3ccccc3)c2c(=O)n1N	12	-1	-3	0	7	8
O=C(Nc1ccc2c(c1)OCO2)c1ccc2c(c1)OCO2	14	-9	13	-4	-7	-1
CC(NC(=O)Nc1ccccn1)N1C(=O)C2C3C=CC(C3)C2C1=O (stereo unspecified)	-4	-7	9	48*	1	-11
Cc1ccccc1-c1ccc(Nc2ccc(N3CCOCC3)cc2)nn1	69*	12	-44	1	43	12
COc1ccc(CCNC(=O)C/C(C)=N/NC(=O)c2ccc(N)cc2)cc1OC	-8	81*	9	4	/	-29
CCOC(=O)CSc1ccc(-c2nc3ccccc3[nH]2)cn1	51*	-4	-27	0	10	-13
O=C(CSc1ccc(-c2ccco2)nn1)c1ccccc1	59*	-4	4	-7	-9	-15
CN1CCN(C2=C(Cl)C(=O)C(c3cnc(N4CCCCC4)s3)=C(Cl)C2=O)CC1	98*	48*	-74	32	83*[fluorescence artefact?]	79*
Nc1c(C2=NCCO2)nnn1Cc1ccccc1	-4	44*	4	-3	3	13
COc1ccccc1NC(=O)/C=C\C(=O)O	8	-1	77*	-2	3	-19
Oc1ccc(/C=N/Nc2nc(-c3cccnc3)nc3ccccc23)c(O)c1	84*	-30	8	/	83*	-11
CCOC(=O)CSc1ccc(-c2nc3cc(C)c(C)cc3[nH]2)cn1	38	-18	-29	-1	-1	-8
CCOc1ccc2nc(NC(=O)/C=C/c3ccc4c(c3)OCO4)sc2c1	56*	-26	13	0	40	60*
O=C(CCCC(=O)OCC(Cl)=C(Cl)Cl)Nc1ccccc1	8	-3	15	27	-3	4
